From PubChem BioAssay (EPA / NIEHS) come the findings set out here.

SMILES strings stand for the structures. Results filed as inconclusive are left out. The source made the active and inactive calls. The calls were made as follows: active = hit-call score of the fitted dose curve at least 0.9, where 1 is the maximum; inconclusive = response in the unintended direction; inactive = score below 0.9.

rat Gamma-Aminobutyric Acid Type B Receptor (GABBR), Gabbr1 (gene 81657), sequence (Q9Z0U4 whole entry, looked up): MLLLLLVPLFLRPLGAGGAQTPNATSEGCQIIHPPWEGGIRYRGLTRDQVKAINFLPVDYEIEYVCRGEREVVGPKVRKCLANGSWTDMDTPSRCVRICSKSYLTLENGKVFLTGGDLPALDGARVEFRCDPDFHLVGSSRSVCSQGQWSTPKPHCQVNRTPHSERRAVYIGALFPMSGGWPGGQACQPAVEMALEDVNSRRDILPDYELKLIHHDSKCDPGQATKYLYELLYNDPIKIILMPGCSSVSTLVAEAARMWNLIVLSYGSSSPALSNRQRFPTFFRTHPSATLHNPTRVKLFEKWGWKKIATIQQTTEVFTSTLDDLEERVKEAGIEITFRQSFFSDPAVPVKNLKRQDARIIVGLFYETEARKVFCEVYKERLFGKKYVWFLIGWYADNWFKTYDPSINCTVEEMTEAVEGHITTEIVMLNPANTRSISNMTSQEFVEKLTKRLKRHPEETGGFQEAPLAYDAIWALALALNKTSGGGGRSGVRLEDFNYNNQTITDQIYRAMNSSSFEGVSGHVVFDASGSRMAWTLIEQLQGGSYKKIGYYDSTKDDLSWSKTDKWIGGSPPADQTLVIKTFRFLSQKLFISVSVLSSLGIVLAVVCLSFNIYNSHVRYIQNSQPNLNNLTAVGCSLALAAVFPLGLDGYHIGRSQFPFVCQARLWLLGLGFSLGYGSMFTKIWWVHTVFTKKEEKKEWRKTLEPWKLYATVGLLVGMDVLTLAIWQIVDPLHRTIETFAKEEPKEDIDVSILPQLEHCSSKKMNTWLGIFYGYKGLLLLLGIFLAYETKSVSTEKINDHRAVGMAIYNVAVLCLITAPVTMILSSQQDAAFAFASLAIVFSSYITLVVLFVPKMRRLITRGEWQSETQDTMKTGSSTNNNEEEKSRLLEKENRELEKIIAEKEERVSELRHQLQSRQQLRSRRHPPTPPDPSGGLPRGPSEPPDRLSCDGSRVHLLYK
rat Serotonin, 5-Hydroxytryptamine Receptor (5HT), Non-Selective Binding, Htr1a (gene 24473), sequence (P19327 whole entry, looked up): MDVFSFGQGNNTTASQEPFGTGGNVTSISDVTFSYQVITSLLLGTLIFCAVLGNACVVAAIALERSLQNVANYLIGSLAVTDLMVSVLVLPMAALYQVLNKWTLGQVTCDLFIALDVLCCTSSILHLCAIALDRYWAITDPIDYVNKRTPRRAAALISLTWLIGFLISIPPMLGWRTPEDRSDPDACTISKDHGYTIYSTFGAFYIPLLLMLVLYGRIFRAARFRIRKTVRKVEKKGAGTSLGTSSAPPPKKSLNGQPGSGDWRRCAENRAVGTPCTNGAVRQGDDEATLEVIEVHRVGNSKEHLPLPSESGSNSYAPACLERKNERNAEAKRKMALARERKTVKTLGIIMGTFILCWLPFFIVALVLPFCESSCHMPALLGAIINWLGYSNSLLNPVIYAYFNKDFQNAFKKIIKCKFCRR
rat Histamine Receptor (H3), Hrh3 (gene 85268), sequence (Q9QYN8 whole entry, looked up): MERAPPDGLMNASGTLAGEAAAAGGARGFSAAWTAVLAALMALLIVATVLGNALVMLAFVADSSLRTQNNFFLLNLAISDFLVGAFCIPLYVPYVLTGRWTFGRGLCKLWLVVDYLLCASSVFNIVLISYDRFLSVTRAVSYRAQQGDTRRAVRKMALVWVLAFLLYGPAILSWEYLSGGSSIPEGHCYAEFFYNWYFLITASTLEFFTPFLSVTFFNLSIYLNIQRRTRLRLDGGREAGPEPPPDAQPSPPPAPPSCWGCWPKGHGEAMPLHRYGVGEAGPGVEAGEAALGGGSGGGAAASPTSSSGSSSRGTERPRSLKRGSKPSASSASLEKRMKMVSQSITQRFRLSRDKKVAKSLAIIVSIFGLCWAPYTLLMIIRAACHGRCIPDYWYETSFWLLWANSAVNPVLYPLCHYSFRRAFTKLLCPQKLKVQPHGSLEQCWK
rat Adrenergic, Alpha 1A Receptor (Adra1A), Adra1a (gene 29412), sequence (P43140 whole entry, looked up): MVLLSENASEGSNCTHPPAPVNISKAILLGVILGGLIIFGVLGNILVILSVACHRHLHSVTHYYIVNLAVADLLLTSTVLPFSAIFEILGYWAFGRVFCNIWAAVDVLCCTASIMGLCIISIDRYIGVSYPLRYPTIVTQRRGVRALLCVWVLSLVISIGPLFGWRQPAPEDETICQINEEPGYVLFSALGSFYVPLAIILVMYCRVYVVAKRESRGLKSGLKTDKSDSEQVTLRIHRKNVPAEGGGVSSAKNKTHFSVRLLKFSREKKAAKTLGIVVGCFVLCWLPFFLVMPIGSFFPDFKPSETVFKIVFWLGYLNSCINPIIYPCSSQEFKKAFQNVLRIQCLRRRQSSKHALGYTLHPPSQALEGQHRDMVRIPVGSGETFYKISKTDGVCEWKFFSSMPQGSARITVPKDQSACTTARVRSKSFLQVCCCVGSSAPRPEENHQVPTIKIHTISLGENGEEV

The first test addresses rat Serotonin, 5-Hydroxytryptamine Receptor (5HT), Non-Selective Binding, Htr1a (gene 24473) (UniProt P19327). Put plainly: NVS_GPCR_r5HT_NonSelective: NovaScreen (NVS) G Protein-Coupled Receptor Assay for rat Serotonin, 5-Hydroxytryptamine Receptor (5HT), Non-Selective Binding (AID 2283295). On the procedure:
(§1) NVS_GPCR_r5HT_NonSelective is a biochemical, single-readout assay that uses extracted gene-proteins from Rat cortical membranes in a tissue-based cell-free assay. Measurements were taken 1 hour after chemical dosing in a 48-well plate.NVS_GPCR_r5HT_NonSelective is one of one assay component(s) measured or calculated from the NVS_GPCR_r5HT_NonSelective assay. It is designed to make measurements of radioligand binding, a form of binding reporter, as detected with scintillation counting signals by Filter-based radiodetection technology.Data from the assay component NVS_GPCR_r5HT_NonSelective was analyzed into 1 assay endpoint. This assay endpoint, NVS_GPCR_r5HT_NonSelective, was analyzed in the positive analysis fitting direction relative to DMSO as the negative control and baseline of activity. Using a type of binding reporter, loss-of-signal activity can be used to understand changes in the binding as they relate to the gene Htr1a. Furthermore, this assay endpoint can be referred to as a primary readout, because the performed assay has only produced 1 assay endpoint. To generalize the intended target to other relatable targets, this assay endpoint is annotated to the gpcr intended target family, where the subfamily is rhodopsin-like receptor.
Binding assays used specific radioligands (tritiated, iodinated) with non-radioactive competitive displacement ligands in agonist or antagonist protocols (as indicated) and various reference compounds and inhibitors to titrate specific binding to receptors and transporters. Most enzyme assays (CYPs, kinases, phosphatases, proteases, HDACs) used recombinant protein and specific substrates (fluorescence mostly, some colorimetric and radioactive) and inhibitors, followed by a biochemical separation of substrate and product. All assays for the biochemical HTS were initially run in duplicate at a single concentration (10 uM for CYP450 assays and 25 uM for all others). […] Each assay was run with positive and negative controls, and concurrent controls on every plate. The follow-up (secondary) screen tested active chemical-pairs in concentration series, as well as a few additional assays not tested in the primary screen, some selected negative inactives, and several cases re-run in the concentration series for confirmatory purposes.
Regarding `CCOC(=O)[C@]1(c2ccccc2)Oc2ccccc2[C@@H]1N`, the AC50 is 2.49 µM (active).

Take `CCC[CH2][Sn]([Cl])([CH2]CCC)[CH2]CCC`: the half-maximal activity concentration (AC50) was 12 µM (active).

On to `O=C(N[C@H](c1ccccc1)[C@@H]1CN2CCC1CC2)c1c(Cl)ccc(C(F)(F)F)c1Cl`, for which the AC50 is 37.5 µM (active).

For the compound `OCCCl`, the compound was classed as inactive.

On to `O=[N+]([O-])C(Br)(CO)CO`, for which the call was inactive.

The target of another test is rat Adrenergic, Alpha 1A Receptor (Adra1A), Adra1a (gene 29412) (UniProt P43140). Put plainly: NVS_GPCR_rAdra1A: NovaScreen (NVS) G Protein-Coupled Receptor Assay for rat Adrenergic, Alpha 1A Receptor (Adra1A) (AID 2283296). The method in brief:
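Filter radiodetection after 1 h competitive binding on CEC-pretreated rat cortical membranes. Duplicate single-point screening at 25 uM; active chemicals retested across concentration series.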
As to `CCOC(=O)[C@]1(c2ccccc2)Oc2ccccc2[C@@H]1N`, the AC50 was 0.38 µM (active).

Take `CCC[CH2][Sn]([Cl])([CH2]CCC)[CH2]CCC`: the AC50 is 11.3 µM (active).

Take `O=C(N[C@H](c1ccccc1)[C@@H]1CN2CCC1CC2)c1c(Cl)ccc(C(F)(F)F)c1Cl`: the AC50 is 18.1 µM (active).

`[Cl-].[Cl-].[Hg+2]`: the AC50 is 12.1 µM (active).

For the next test, the system named is rat Adrenergic, Alpha 1B Receptor (Adra1B), gene 24173. Put plainly: NVS_GPCR_rAdra1B: NovaScreen (NVS) G Protein-Coupled Receptor Assay for rat Adrenergic, Alpha 1B Receptor (Adra1B) (AID 2283297). The gist of the method:
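Filter-binding radioligand competition on membranes from rat liver, read after 1 h by scintillation counting. Single-concentration duplicate screen at 25 uM, followed by concentration-response on actives, normalised to DMSO.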
For `CCOC(=O)[C@]1(c2ccccc2)Oc2ccccc2[C@@H]1N`, the AC50 was 0.456 µM (active).

In the case of `CCC[CH2][Sn]([Cl])([CH2]CCC)[CH2]CCC`, the concentration at half-maximal activity (AC50) was 3.87 µM (active).

As to `O=C(N[C@H](c1ccccc1)[C@@H]1CN2CCC1CC2)c1c(Cl)ccc(C(F)(F)F)c1Cl`, the AC50 was 14.9 µM (active).

Regarding `[Cl-].[Cl-].[Hg+2]`, the AC50 is 3.96 µM (active).

Another test deals with rat Adrenergic Receptor, Beta (Adrb), Non-selective Binding, Adrb1 (gene 24925) (UniProt P18090). Put plainly: NVS_GPCR_rAdrb_NonSelective: NovaScreen (NVS) G Protein-Coupled Receptor Assay for rat Adrenergic Receptor, Beta (Adrb), Non-selective Binding (AID 2283298). The method in brief: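 Rat cortical membranes incubated 1 h with beta-adrenergic radioligand and test chemical; bound ligand measured by filtration and scintillation counting. Screen at 25 uM duplicate, then concentration series with 50 uM maximum; loss of signal versus DMSO.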
rat Adrenergic Receptor, Beta (Adrb), Non-selective Binding, Adrb1 (gene 24925), sequence (P18090 whole entry, looked up): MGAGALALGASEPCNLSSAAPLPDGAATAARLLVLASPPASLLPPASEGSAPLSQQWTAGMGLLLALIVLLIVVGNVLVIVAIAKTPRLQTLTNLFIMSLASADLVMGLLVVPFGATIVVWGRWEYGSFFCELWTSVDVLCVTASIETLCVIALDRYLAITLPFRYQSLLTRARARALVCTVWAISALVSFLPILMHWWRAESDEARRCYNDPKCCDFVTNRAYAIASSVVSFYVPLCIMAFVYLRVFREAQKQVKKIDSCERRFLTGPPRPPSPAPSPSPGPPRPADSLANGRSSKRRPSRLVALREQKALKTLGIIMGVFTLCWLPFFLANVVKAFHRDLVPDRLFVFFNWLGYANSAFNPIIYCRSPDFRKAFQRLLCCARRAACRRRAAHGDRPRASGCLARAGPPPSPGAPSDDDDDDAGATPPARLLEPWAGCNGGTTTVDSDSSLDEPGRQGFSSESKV
As to `CCOC(=O)[C@]1(c2ccccc2)Oc2ccccc2[C@@H]1N`, the concentration at half-maximal activity (AC50) was 2.61 µM (active).

Turning to `CCC[CH2][Sn]([Cl])([CH2]CCC)[CH2]CCC`, the AC50 is 25 µM (active).

`O=[N+]([O-])c1ccc(Oc2ccc(Cl)cc2Cl)cc1`: the AC50 is 0.52 µM (active).

As to `[Cl-].[Cl-].[Hg+2]`, the AC50 was 35.7 µM (active).

On to `O=Cc1ccco1`, for which the call was inactive.

Regarding `Cc1cc(N=Nc2ccccc2C)ccc1N`, the compound was classed as inactive.

The target of another test is rat Adrenergic Receptor, Alpha 2 (Adra2), Non-selective Binding, Adra2a (gene 25083) (UniProt P22909). Nature of the test: NVS_GPCR_rAdra2_NonSelective: NovaScreen (NVS) G Protein-Coupled Receptor Assay for rat Adrenergic Receptor, Alpha 2 (Adra2), Non-selective Binding (AID 2283299). The gist of the method: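 Filter-based scintillation counting of radioligand binding to rat cortical membrane receptors, measured 1.25 hours post-dosing; loss of signal versus DMSO indicates displacement. Initial single-concentration duplicate at 25 uM, then concentration series.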
rat Adrenergic Receptor, Alpha 2 (Adra2), Non-selective Binding, Adra2a (gene 25083), sequence (P22909 whole entry, looked up): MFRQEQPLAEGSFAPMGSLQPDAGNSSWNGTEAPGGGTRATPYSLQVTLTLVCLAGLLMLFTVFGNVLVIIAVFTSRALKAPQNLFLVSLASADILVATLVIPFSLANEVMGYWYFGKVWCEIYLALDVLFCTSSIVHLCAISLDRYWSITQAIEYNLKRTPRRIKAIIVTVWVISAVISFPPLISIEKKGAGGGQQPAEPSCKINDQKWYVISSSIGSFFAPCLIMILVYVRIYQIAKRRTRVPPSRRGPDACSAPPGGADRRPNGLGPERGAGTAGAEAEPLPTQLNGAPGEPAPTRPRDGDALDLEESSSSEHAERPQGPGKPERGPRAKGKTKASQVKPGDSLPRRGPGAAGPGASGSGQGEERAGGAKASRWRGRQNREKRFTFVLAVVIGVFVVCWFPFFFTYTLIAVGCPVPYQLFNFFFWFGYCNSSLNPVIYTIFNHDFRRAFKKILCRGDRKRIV
Turning to `CCOC(=O)[C@]1(c2ccccc2)Oc2ccccc2[C@@H]1N`, the AC50 was 3.76 µM (active).

For the compound `CCC[CH2][Sn]([Cl])([CH2]CCC)[CH2]CCC`, the concentration at half-maximal activity (AC50) is 2.98 µM (active).

As for `[Cl-].[Cl-].[Hg+2]`, the concentration at half-maximal activity (AC50) is 6.48 µM (active).

In a further test the target is rat Gamma-Aminobutyric Acid Type B Receptor (GABBR), Gabbr1 (gene 81657) (UniProt Q9Z0U4). Put plainly: NVS_GPCR_rGABBR: NovaScreen (NVS) G Protein-Coupled Receptor Assay for rat Gamma-Aminobutyric Acid Type B Receptor (GABBR) (AID 2283301). As for the experimental part:
as §1, with “NVS_GPCR_rGABBR” for “NVS_GPCR_r5HT_NonSelective”, “96-well plate.NVS_GPCR_rGABBR” for “48-well plate.NVS_GPCR_r5HT_NonSelective”, “NVS_GPCR_rGABBR,” for “NVS_GPCR_r5HT_NonSelective,”, “Gabbr1.” for “Htr1a.”, “metabotropic glutamate” for “rhodopsin-like”
(§2) Binding assays used specific radioligands (tritiated, iodinated) with non-radioactive competitive displacement ligands in agonist or antagonist protocols (as indicated) and various reference compounds and inhibitors to titrate specific binding to receptors and transporters. Most enzyme assays (CYPs, kinases, phosphatases, proteases, HDACs) used recombinant protein and specific substrates (fluorescence mostly, some colorimetric and radioactive) and inhibitors, followed by a biochemical separation of substrate and product. All assays for the biochemical HTS were initially run in duplicate at a single concentration (10 uM for CYP450 assays and 25 uM for all others). Assay-chemical combinations meeting a pre-defined threshold (e.g., 30% inhibition and other criteria defined below) were then run in singleton concentration-response format with maximum concentration of 20 uM for CYPs and 50 uM for all others. Each assay was run with positive and negative controls, and concurrent controls on every plate. The follow-up (secondary) screen tested active chemical-pairs in concentration series, as well as a few additional assays not tested in the primary screen, some selected negative inactives, and several cases re-run in the concentration series for confirmatory purposes.
Regarding `CC(C)(O)c1cnn2c(-c3ccc(F)c(-c4c(F)cccc4C#N)c3)cnc2n1`, the compound was classed as inactive.

For the compound `[Cl-].[Cl-].[Hg+2]`, the AC50 is 18.4 µM (active).

As for `ClCCOCCCl`, the result was inactive.

`C[N+](C)(C)CC1CO1` (configuration not stated): the result was inactive.

In the next test the target is rat Histamine Receptor (H3), Hrh3 (gene 85268) (UniProt Q9QYN8). Nature of the test: NVS_GPCR_rH3: NovaScreen (NVS) G Protein-Coupled Receptor Assay for rat Histamine Receptor (H3) (AID 2283303). On the procedure:
as §1, with “NVS_GPCR_rH3” for “NVS_GPCR_r5HT_NonSelective”, “forebrain” for “cortical”, “plate.NVS_GPCR_rH3” for “plate.NVS_GPCR_r5HT_NonSelective”, “NVS_GPCR_rH3,” for “NVS_GPCR_r5HT_NonSelective,”, “Hrh3.” for “Htr1a.”
as §2
As for `CCOC(=O)[C@]1(c2ccccc2)Oc2ccccc2[C@@H]1N`, the AC50 is 10.2 µM (active).

As to `CCC[CH2][Sn]([Cl])([CH2]CCC)[CH2]CCC`, the AC50 was 15.2 µM (active).

Regarding `O=C(Oc1ccc(Br)cc1)N1CCN2CCC1CC2`, the AC50 is 0.851 µM (active).

As for `CC(C)(C)OOC(=O)c1ccccc1`, the call was inactive.

For `[Cl-].[Cl-].[Hg+2]`, the concentration at half-maximal activity (AC50) is 24.6 µM (active).

In the case of `CCCCCCCCn1sccc1=O`, the AC50 is 10.6 µM (active).

The term AC50 denotes the concentration at which the activity in the assay is half-maximal.
